FMDV antiviral – blocks foot and mouth disease virus; FMDV antiviral cell-based qHTS; Potency, µM (highest dose often 57.9 µM), inactives show at the highest dose activity change, negative = inhibition, most hits filed as inhibitors; hit rate 1.2% among 410,000; AID 1159524; calls by dose curve; tested in HEK293T cells; also: read-out not given here; nearly all actives have a fitted effect of over 45% in size
Lassa entry inh – inhibitors of Lassa virus binding or cell entry; Lassa virus pseudotype entry inhibition, cell reporter; Potency, µM (series often up to 37.9 µM), without a hit: at the top dose activity change, negative = inhibition, most hits filed as inhibitors; hit rate 1.2% among 300,000; AID 540256; calls by dose curve; tested in HEK293 cells; also: nearly all actives have a fitted effect of over 50% in size
VACV mCherry inh – inhibitors of vaccinia virus infection (mCherry reporter signal); Potency, µM (top dose mostly 36.5 µM), for inactives: at the top dose activity change, negative = inhibition, most hits filed as inhibitors; hit rate 0.63% among 310,000; Vaccinia virus mCherry reporter infection, fluorescence; calls by dose curve; tested in A549 cells; also: nearly all actives have a fitted effect of over 35% in size
MARV entry inh – blocks Marburg virus binding to or entry into cells. Potency, µM (titrated, usually from 37.8 µM), for inactives: at the highest dose activity change, negative = inhibition, usual class: inhibitors. hit rate 1.8% among 300,000. AID 540276. Marburg virus pseudotyped entry inhibition, cell reporter; calls by dose curve; tested in HEK293 cells
Vaccinia Venus – inhibitors of vaccinia virus (Venus reporter) | AID 720580 | hit rate 0.46% among 330,000 | Potency, µM (highest dose often 36.5 µM), inactives show at the top dose activity change, negative = inhibition, hits mostly inhibitors | Vaccinia virus Venus reporter expression, fluorescence; calls by dose curve; tested in A549 cells; also: nearly all actives have a fitted effect of over 30% in size
* = called active by the depositor; i = inactive; ? = inconclusive; · = no result shown; [ ] = remark or other dose. Rows were chosen to be rich in hits. Some 3.2% of all compounds tested hit in one or more screens of this group. % is scaled to controls: 0 for no effect and ±100 for the full control effect; potency is read from the fitted curve at half-maximal effect.

SMILES	FMDV antiviral	Lassa entry inh	VACV mCherry inh	MARV entry inh	Vaccinia Venus
O=C(N/N=C/c1ccc(O)cc1)Nc1cccc2nsnc12	-2.2%	?	10µM*	?	?
CCNS(=O)(=O)c1ccc(CCC(=O)N2CCN(c3cccc(Cl)c3)CC2)cc1	28.2µM*	?	-27.7%	?	-13.6%
O=C(CSc1nnc(-c2cccs2)n1-c1ccccc1)N1CCCc2ccccc21	-16.5%	?	·	11.6µM*	·
Cc1ccc(-n2nc3c(N4CCC(C(=O)NCCc5ccccc5)CC4)nnc(C)c3c2C)cc1	?	-9.4%[46.1 µM]	10µM*	·	11.2µM*
CCc1c(-c2ccccc2)ncn1Cc1cccc(-c2ccccc2)c1	?	·	?	·	-23.2%
Cc1ccc(C(=O)c2cnc3cc4c(cc3c2S(=O)(=O)c2ccccc2)OCCO4)cc1	1.6%	-1.9%	?	7.08µM*	?
COCCNC(=S)N/N=C/c1ccc(N2CCOCC2)cc1	-6.0%	?	-24.4%	23.1µM*	-18.1%
N#CC1=C(N)OC2=C(C(=O)CCC2)[C@@H]1CCc1ccccc1	·	·	·	10.8%[46.1 µM]	·
Cc1cc(C)nc(NC(=NCCc2c[nH]c3ccccc23)NC(=O)Nc2cccc([N+](=O)[O-])c2)n1	-16.3%	-0.1%	-24.9%	-5.5%	-15.1%
Cc1cc(C)c[n+](C2=C([O-])c3ccccc3C(=O)/C2=N\S(=O)(=O)c2cccs2)c1	39.8µM*	·	·	·	·
CCCN(CCC)c1nc(-c2ccccc2F)nc2ccccc12	?	4.8%[46.1 µM]	-12.5%	·	-3.5%
COc1ccc2[nH]cc(CCNc3ncncc3-c3ccccc3Cl)c2c1	35.5µM*	·	·	·	·
CC1C(=O)N(Cc2ccc([N+](=O)[O-])cc2)c2ccccc2N1C(=O)C1CC1 (stereo not given)	-18.8%	3.7%[46.1 µM]	i	-19.5%[46.1 µM]	-0.6%
CN(Cc1cnc2nc(N)nc(N)c2n1)c1ccc(C(=O)NC(CCC(=O)O)C(=O)O)cc1C(F)(F)F (stereo not given)	-28.9%	?	0.316µM*	-67.2%	1.12µM*
O=C(NCc1ccccn1)c1cnn(-c2nccc(-c3cccs3)n2)c1C1CC1	-4.7%	·	i	·	-24.7%
N#C/C(=C\c1cccc(Oc2ccccc2)c1)C(=O)N1CCOCC1	35.5µM*	?	-4.2%	?	-17.5%
COc1ccc(S(=O)(=O)NC(=O)C2(C)CCN2C(=O)Cc2ccccc2Cl)cc1 (stereo not given)	-0.5%	·	5.4%	·	-5.1%
CC(=O)Nc1ccc(C(=O)N2CCCCC2c2cc(C(=O)NCc3ccc(F)cc3)no2)cc1 (stereo not given)	-9.1%	·	7.4%	·	-2.2%
Cc1ccccc1CN1CCc2c(OCC(=O)N3CCCc4ccccc43)cccc2C1=O	39.8µM*	?	-21.6%	?	?
COc1cc(/C=C/C(=O)OCC(=O)N2CCC(Cc3ccccc3)CC2)ccc1O	31.6µM*	?	i	-8.6%	-13.6%
O=C1Nc2cc(C(=O)NCCN3CCCCCC3)ccc2S/C1=C/c1ccccc1F	-20.7%	·	?	·	12.6µM*
C[C@H]1CC[C@H]2C(=O)N[C@H](Cc3ccccc3)C(=O)N2[C@H]1c1ccccc1	·	·	·	-17.3%[14.2 µM]	·
COc1cccc(N2CCN(C(=O)Cn3c(-c4cccs4)cc4ccccc43)CC2)c1	-23.4%	-12.8%[46.1 µM]	-14.3%	·	-12.0%
CCOC(=O)Cc1csc(NC(=O)COc2ccc(N(C)S(=O)(=O)c3ccc(C)cc3)cc2)n1	17.8µM*	-20.9%	-14.6%	?	-5.9%
O=C(Nc1ccccc1)n1cc(-c2ccccn2)c(N2CCOCC2)n1	25.0%	·	-11.9%	·	-24.0%
SMILES	FMDV antiviral	Lassa entry inh	VACV mCherry inh	MARV entry inh	Vaccinia Venus
CCOC(=O)C1CCCN(Cc2nc(N)nc(Nc3ccc(Cl)cc3)n2)C1 (stereo not given)	28.2µM*	-7.7%	-21.2%	7.08µM*	-23.4%
OC1(c2ccc(OC(F)F)cc2)CSC(=Nc2cccnc2)N1C1CC1 (stereo not given)	?	?	-17.8%	3.55µM*	?
CC(=O)Nc1ccc(S(=O)(=O)N(C)CC(=O)OCC(=O)c2ccc[nH]2)cc1	-17.0%	-0.2%[46.1 µM]	i	-1.8%	-7.9%
NNC(=O)c1cccc(COc2ccc3c(c2)CCC3)c1	12.6µM*	2.06µM*	-19.6%	?	-20.0%
CC1=CC(C)(C)Nc2ccc(OC(=O)C(Cc3ccccc3)N3C(=O)c4ccccc4C3=O)cc21 (stereo not given)	0.0%	5.01µM*	·	13.6%[46.1 µM]	-1.4%
C[C@@H](Nc1nc(Cl)nc2nc[nH]c12)c1ccccc1	·	·	-16.9%	·	?
COc1ccc(OC(C)C(=O)N(C)Cc2nc(-c3cccc(C)c3)no2)cc1 (stereo not given)	0.0%	?	-0.4%	?	-6.4%
COc1ccc(Cl)cc1-c1cc(C(=O)Nc2ccc(C)c(NS(C)(=O)=O)c2)[nH]n1	31.6µM*	·	-27.8%	·	-28.8%
COc1ccc(CN2CC[C@H]3C=CC[C@@H](C(=O)Nc4nccs4)[C@H]3C2=O)cc1OC	·	·	-9.0%	·	-21.5%
O=C(Nc1ccc(Cl)c(Cl)c1)c1ccc(Cl)c(Cl)c1	-0.4%	·	i	·	-25.9%
COc1cc(CNCCO)cc(Cl)c1OCc1ccccc1Cl	-6.2%	-19.7%	-28.4%	?	-23.1%
COc1ccc(NCc2ccc3c(c2)OCO3)cc1Cl	·	28.4%	11.2µM*	12.4%	-0.9%
COc1cc(C2CC(=O)c3c([nH]c(C(=O)OCc4ccc(C)cc4)c3C)C2)cc(OC)c1OC (stereo not given)	14.1µM*	-12.0%[46.1 µM]	?	?	-28.8%[7.34 µM]
COc1ccccc1NS(=O)(=O)c1cc(NC(=O)c2ccc(Cl)nc2)ccc1Cl	10µM*	?	-13.9%	8.91µM*	?
C=CCC[C@H](Cc1ccc(F)cc1)C(=O)OC[C@H](Cc1c[nH]c2ccccc12)NC(=O)[C@@H](CC=C)CC(=O)N(CCO)Cc1ccccc1	39.8µM*	·	?	·	11.2µM*
O=C1/C(=N\S(=O)(=O)c2cccs2)C([n+]2ccc(CCCc3ccccc3)cc2)=C([O-])c2ccccc21	-22.5%	-3.9%	-5.3%	-26.6%	-2.1%
O=c1nc(N/N=C/C=C/c2ccccc2)cn[nH]1	?	2.24µM*	i	-9.1%[46.1 µM]	-6.3%
COc1ccc(/C=C\C(=O)c2c(O)ccc3c(C)cc(=O)oc23)cc1OC	35.5µM*	?	-7.0%	?	?
CCN(CC)S(=O)(=O)c1ccc(N/N=C(\C)c2ccc3c(c2)OCO3)c([N+](=O)[O-])c1	-24.5%	2.3%	-13.9%	32.7%	-6.6%
CC(C)n1c2ccccc2c2cc([N+](=O)[O-])ccc21	-27.4%	4.7%	-20.9%	?	-15.4%
CCCNC(=O)CN1C(=O)NC2(CCCc3cc(OC)ccc32)C1=O (stereo not given)	-10.1%	-1.5%	·	13.3%	·
C=C(C)Cc1c(C)c(C#N)c2[nH]c3ccccc3n2c1=O	?	?	-19.3%	12.6µM*	-26.2%
COc1ccc(C(=O)Nc2ccc(Cl)c(S(=O)(=O)Nc3ccccc3OC)c2)cc1	-8.8%	?	?	2.82µM*	?
Cc1nc2ncnn2c(N2CCCC(C(=O)Nc3ccc4c(c3)CCC4)C2)c1C (stereo not given)	25.1µM*	?	·	?	·
O=C(O)/C=C/C(O)c1ccc(Cl)cc1 (stereo not given)	-18.3%	?	-17.9%	-0.2%	-11.9%
CCOC(=O)c1ccc(N2C(=O)c3n[nH]c(-c4cccs4)c3C2c2cccc(O)c2)cc1 (stereo not given)	35.5µM*	?	-18.7%	?	-13.6%
COc1ccc(Cl)cc1NC(=O)c1c(C(=O)Nc2cccc(C)c2C)sc2nc(C)cc(=O)n12	-14.9%	?	-0.8%	?	8.3%
CCN(CC(=O)NCc1ccc(F)cc1)C(=O)c1oc2ccccc2c1C	34.0%	?	-7.4%	8.91µM*	4.0%
Clc1ccc(C(c2ccc(Cl)cc2)C(Cl)(Cl)Cl)cc1	3.55µM*	·	-17.0%	·	-20.9%
